# In the library only some 8.1% were active in any assay of this set; here they are far more common.
# MCF10A rereplic: induces DNA re-replication in MCF 10a normal breast cells. AID 624296. MCF 10A DNA re-replication, Hoechst nuclear intensity, 48 h. hit rate 2.9% among 350,000. Potency, µM (series often up to 46.1 µM), inactives show top-dose activity, positive = re-replication, actives largely listed as activators; also: % of control where 0% means no effect; nearly all actives have a fitted effect of over 50% in size
# SW480 rereplic: DNA re-replication induction in SW480 cells; SW480 DNA re-replication, Hoechst DNA content imaging, 48 h; hit rate 1.8% among 340,000; Potency, µM (doses to about 46.1 µM), without a hit: at the top dose re-replication activation, usual class: activators; AID 624297; also: % of control where 0% means no effect; nearly all actives have a fitted effect of over 55% in size
#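 Hoechst fluorescence of nuclei (405 nm excitation, 500-530 nm emission) measured by plate-scanning imager after 48 hr compound exposure at 37 C; re-replication scored as increased number of nuclei with elevated intensity.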
# KB-V1 MDR tox: kills drug-selected multidrug resistant KB-V1 cells; KB-V1 MDR cells viability, CellTiter-Glo, 72 h; Potency, µM (highest dose often 46.1 µM), usual class: cytotoxic; hit rate 3.4% among 400,000; AID 1347076; also: % is scaled to controls: 0 for no effect and ±100 for the full control effect; nearly all actives have a fitted effect of over 60% in size
#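 Cytotoxicity via CellTiter-Glo luminescence after 72 h compound exposure at 37 degrees C. Cells: drug-selected KB-V1 line, DMEM phenol-red free plus 10% FBS. Compounds tested at multiple concentrations; normalized data fitted to concentration-effect curves.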
# KB-3-1 cytotox: kills parental KB-3-1 adenocarcinoma cells. hit rate 1.4% among 400,000. Potency, µM (top dose mostly 46.1 µM), hits mostly cytotoxic. KB-3-1 viability, CellTiter-Glo ATP luminescence, 72 h; also: % is scaled to controls: 0 for no effect and ±100 for the full control effect; nearly all actives have a fitted effect of over 60% in size
#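 Parental KB-3-1 adenocarcinoma cells in phenol-red-free DMEM with 10% FBS were pin-treated with compounds at several concentrations, incubated 72 h at 37 °C, and viability read by CellTiter-Glo luminescence; concentration-effect curves were fitted after normalization.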
# ELG1 repair inh: ELG1-dependent DNA repair inhibition | Potency, µM (highest dose often 46.1 µM), for the others: at the highest dose activity change, negative = inhibition, hits mostly inhibitors | HEK293T ELG1-luciferase reporter, luminescence, 16 h; DNA damage induced by 5-fluorouridine | hit rate 2.3% among 330,000 | AID 504467; also: % is scaled to controls: 0 for no effect and ±100 for the full control effect; nearly all actives have a fitted effect of over 55% in size
#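 Step one: seed 2,000 cells per well. Step two: pin-transfer compound or DMSO alongside 5-fluorouridine. Step three: incubate 16 hr, 37 °C, 5% CO2. Step four: add ONE-Glo, wait 30 min, read luminescence.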
# Active calls of the source: *; i = inactive; ? = inconclusive; . = no result given; [ ] = dose if it differs, or a comment. Calls follow the shape of the dose curve; as a rule, active = well fitted curve in the direction sought with a large enough effect; inconclusive = small, poorly fitted or top-dose-only effect, or another doubt; inactive = no such curve, though single readings can be large; an effect the other way counts as inactive or inconclusive. Potency is read from the fitted curve at half-maximal effect.
SMILES,MCF10A rereplic,SW480 rereplic,KB-V1 MDR tox,KB-3-1 cytotox,ELG1 repair inh
CCOC(=O)c1sc(NC(=O)c2cccc(S(=O)(=O)N3CCc4ccccc43)c2)c(C#N)c1C,19%,-1%,i,21µM*,?
COc1ccc(NC(=O)C(=O)NCCC2CCCCN2S(=O)(=O)c2cccs2)cc1 (stereo unspecified),2.1µM*,4.5µM*,1.8µM*,2.6µM*,-19%
CCOC(=O)C1(Cc2ccccc2C(F)(F)F)CCN(Cc2ccc(COC)o2)CC1,?,29%,?,18µM*,?
CCN(CC)C(=O)c1[nH]cnc1C(=O)Nc1ccc(OC)cc1,-20%,1.8µM*,i,?,9%
Cc1nn(CC(=O)N2CCN(c3ccccc3)CC2)c(=O)c2cc3sccc3n12,.,.,?,i,.
Cc1cccc(N(CC(=O)N2CCN(c3ccccc3F)CC2)S(C)(=O)=O)c1,-2%,0%,i,i,-3%
CC1CCN(CCCN2C(=O)C3C(C(=O)Nc4ccc(Cl)cc4)C4C=CC3(O4)C2C(=O)NC2CCCCC2)CC1 (stereo unspecified),-17%,?,i,i,1%
CC(C)CC(OC(=O)CC1Sc2ccccc2NC1=O)C(=O)NC1CCCC1 (stereo unspecified),-6%,11%,?,i,-6%
CCOC(=O)C1(C)CCN1C(=O)c1ccc(C)cc1 (stereo unspecified),.,.,i,i,.
CCn1cc(C(=O)NCc2ccc3c(c2)OCO3)c(=O)c2cc(F)c(N3CCN(C(=O)c4ccco4)CC3)cc21,?,?,i,?,9.2µM*
CN(C)CCCNC(=S)N1CCC(C(=O)c2ccc(Cl)cc2)CC1,.,.,i,i,.
CCOC(=O)C1CCCN(CC(O)COc2ccc(OC)cc2C(C)(C)C)C1 (stereo unspecified),9%,-1%,i,i,-29%
O=C(CSc1nnc(-c2ccc(Cl)cc2)n1CC1CCCO1)NC1CCS(=O)(=O)C1 (stereo unspecified),1.2µM*,?,i,i,-7%
CCc1noc(C)c1C(=O)Nc1nc(-c2ccc(Cl)cc2Cl)cs1,16µM*,13%,?,?,?
COc1ccc(-c2ccc3c(c2)O[C@H](CN(C)C(=O)Nc2ccccc2F)[C@@H](C)CN([C@H](C)CO)S3(=O)=O)cc1,.,.,12µM*,?,.
CN(Cc1ccccc1N1CCCC1)C(=O)c1cc2ccccc2o1,?,8%,i,i,?
c1ccc(-c2nnc(-c3ccccn3)nc2NC2CCCCC2)cc1,10µM*,?,?,16µM*,18µM*
COc1ccc(C2/C=C\CN(C(=O)OCc3ccccc3)CC(=O)N2Cc2ccc(F)cc2)cc1 (stereo unspecified),2%,-15%,i,i,-9%
Cc1nc2c(sc3nc(N4CCOCC4)c4c(c32)CC(C)(C)OC4)c(-c2ccc(Cl)cc2)c1C(=O)O,0.46µM*,5.2µM*,i,?,?
O=C(O)c1cccc(CN2C(=O)SC(Nc3ccccc3)C2=O)c1 (stereo unspecified),23µM*,-4%,i,i,10%
c1ccc(CC2CCN(Cc3ccccn3)CC2)cc1,18%,0%,i,i,11%
COc1ccccc1NCc1nnc2n1CCCCC2,.,.,i,i,.
Cn1ncc(N=Cc2ccccc2)c1C(=O)Nc1cccc(Cl)c1,18µM*,?,?,?,?
CCC(=O)Nc1ccc(S(=O)(=O)N2CCCCC2)cc1OC,28%,-8%,i,i,-8%
O=C(NCCc1ccccc1)C(=O)c1c(-c2ccccc2)cc2ccccn12,-3%,-8%,21µM*,i,?
SMILES,MCF10A rereplic,SW480 rereplic,KB-V1 MDR tox,KB-3-1 cytotox,ELG1 repair inh
Cc1cc(/C=C/c2ccnc3ccccc23)ccc1N,.,.,23µM*,?,.
COCC(=O)N1CCC(Oc2ccc(C(=O)NC(C)c3csc(C)n3)cc2)CC1 (stereo unspecified),6%,?,?,i,2%
Cc1ccccc1C(=O)NC(C(=O)Nc1nc2c(s1)CCCC2)C(C)C (stereo unspecified),?,4%,i,i,21µM*
COc1ccc(N2CCN(C(CNS(=O)(=O)c3ccc4c(c3)OCCO4)c3ccco3)CC2)cc1 (stereo unspecified),?,-1%,?,i,15µM*
COc1ccc(C(C(=O)NC2CCCC2)N(C(=O)c2ccoc2C)c2ccc(C)c(C)c2)cc1 (stereo unspecified),17%,?,i,i,0%
COc1cc(C)c(NC(=O)COc2cccc3c2OC(C)(C)C3)cc1OC,?,3%,i,?,18µM*
CCOC(=O)c1sc(=S)n(C)c1NC(=O)c1cccc(Br)c1,?,-3%,i,?,13µM*
Cc1cccc(C)c1NC(=O)CNC(=O)C1CC(=O)N(Cc2ccccc2)C1 (stereo unspecified),-7%,-59%,i,i,17%
CCOC1=C2CN(S(=O)(=O)c3ccc(C)cc3)[C@H](c3ccccc3)C[C@@H]2N(S(=O)(=O)c2ccc(C)cc2)[C@H](c2cccc(C)c2)C1,.,.,i,i,.
Cc1ccccc1NC(=O)c1sc2nc3c(c(-c4ccco4)c2c1N)CCC3,?,9.2µM*,i,i,23µM*
Clc1ccc(SCCCCN2CCNCC2)cc1,2.9µM*,?,i,i,?
Cc1cc(C(=O)N/N=C/c2c(C)nn(-c3ccccc3)c2C)c(C)o1,1%,-17%,i,i,?
CCOc1ccccc1NC(=O)c1oc2ccccc2c1NC(=O)C1CC1,?,3%,.,.,-3%
Cc1cc(Nc2cccc([N+](=O)[O-])c2)n2c(nc3ccccc32)c1C#N,6.3µM*,?,3.3µM*,5.2µM*,?
Cc1ccc(NC(=O)N(Cc2ccc3c(c2)OCO3)Cc2cc3cc4c(cc3[nH]c2=O)OCCO4)cc1,0%,-2%,i,i,21µM*
Cc1occc1-c1nnc(SC(C)C(=O)Nc2ccccc2F)o1 (stereo unspecified),-1%,-9%,10µM*,?,?
COc1ccccc1/C=C/C(=O)OCC(=O)Nc1cc(C(F)(F)F)ccc1N1CCOCC1,?,9.2µM*,?,?,?
CCCCNc1c(-c2cccc(SC(C)CC)c2)nc2ccc(Cl)cn12 (stereo unspecified),?,-6%,?,?,-25%
CC(C)Cc1nnc(NC(=O)CCC(=O)NC2CCCCC2)s1,1%,6%,i,i,12%
O=C(c1cc(-c2cccs2)nc2ccccc12)N1CCN(S(=O)(=O)c2ccccc2)CC1,25%,16%,?,i,16µM*
Cc1cc(=O)c2cc(Br)ccc2[nH]1,4%,0%,16µM*,i,-8%
Clc1cccc(-c2nc(NCc3cccnc3)c3ccccc3n2)c1,?,15%,15µM*,i,7.3µM*
CCOC(=O)c1ccc(N2C(=O)C3C(/C=C/c4ccccc4)OC4(C(=O)c5ccccc5C4=O)C3C2=O)cc1 (stereo unspecified),26µM*,-6%,i,i,-1%

# From PubChem BioAssay
